Results reported in PubChem BioAssay AID1347416 (National Center for Advancing Translational Sciences (NCATS), 2020).
The whole screen tested about 4,100 compounds, of which about 1,600 (39%) were called active. Inconclusive results (about 25%) are left out. Calls come from the whole dose curve; as a rule, active = well fitted inhibition curve with a large enough effect; inconclusive = small, poorly fitted or top-dose-only effect; inactive = no such curve, though single readings can be large or run the other way. The list shows a part of the results. Entries that show only a call come without a potency.

assay: qHTS Validation assay for Inhibitors of Plasmodium falciparum Dd2 growth in vitro; note: nearly all actives have a fitted effect of over 70% in size; settings: P. falciparum Dd2 in RBCs, SYBR Green growth, 72 h; series mostly up to 28.7 µM
In short: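 P. falciparum Dd2-infected red blood cells (2.5% hematocrit, 0.3% parasitemia) grown 72 h at 37 °C under 5% O2 with compounds in a titration, 29 uM to 0.5 nM final. Growth read as SYBR Green-1 fluorescence after ~16 h lysis; artesunate 300 nM as positive control.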
Potency is the fitted concentration of half-maximal effect.

Structure (SMILES)	Potency
CCCN1CCc2[nH]cnc2C12CCN(C(=O)c1ccc(CSC)o1)CC2	inactive
COC[C@@H]1CN(C(=O)c2cc3ccccc3[nH]2)C[C@H]1c1ccncc1	inactive
CN(Cc1ccc(C2CC(=O)Nc3n[nH]c(C4CCC4)c32)o1)S(C)(=O)=O (centres undefined)	inactive
COc1ccc(CN2C[C@H]3CN(Cc4c[nH]c5ccccc45)CCN3C2=O)cc1	3.85 µM (active)
CCOc1ccc(-c2nonc2NC(=O)c2ccc(C)cc2)cc1OCC	1.68 µM (active)
COc1ccc(S(=O)(=O)N2CCCCCC2)cc1NC(=O)c1c2c(nc3ccccc13)CCN(Cc1ccccc1)C2	4.73 µM (active)
Cc1ccc(S(=O)(=O)Nc2cc(=O)[nH]c(SCC(=O)Nc3cccc(C)c3)n2)cc1	inactive
O=C(/C(=C/c1ccc(Cl)cc1)c1nc2ccccc2[nH]1)c1cccs1	2.11 µM (active)
O=C(NC1CCN(c2cc(-c3ccc(Cl)cc3)[nH]n2)C1)c1ccccc1 (centres undefined)	inactive
CCOc1cc(CN2CCCC(N3CCN(c4ccc(F)cc4)CC3)C2)ccc1OC (centres undefined)	inactive
CCOc1ccccc1CN1CCCN(Cc2ccncc2)C(c2ccccc2)CC(=O)NCC1 (centres undefined)	6.68 µM (active)
CCOc1ccc(-c2cc3c(=O)n(CCNC(=O)c4ccc(C#N)cc4)ccn3n2)cc1	inactive
Cn1c(=O)oc2cc(S(=O)(=O)CCC(=O)N3CCN(c4ccccc4F)CC3)ccc21	inactive
CN(C)S(=O)(=O)c1ccc(N2CCCC2)c(C(=O)NC(c2ccccc2)c2ccccc2)c1	inactive
Cc1cccc(NC(=O)Cn2c(C)c(C#N)c3ccccc32)c1C	5.96 µM (active)
O=C(N[C@H]1CCN2C(=O)c3ccccc3NC(=O)[C@@H]2C1)c1cccs1	inactive
CC1CN(C(=O)Nc2ccc(C(=O)NCCc3ccccc3)cc2)c2ccccc2S1 (centres undefined)	inactive
CCN1CCN(Cc2ccc(NC(=O)c3cc(NC(=O)c4cnn(-c5ccccc5)c4N)cc(OC)c3)cc2C(F)(F)F)CC1	2.11 µM (active)
Cc1ccc(C2Cn3nnc(-c4noc(CNC(=O)c5ccccc5)n4)c3CO2)cc1 (centres undefined)	inactive
O[C@H]1CC[C@@H](Cc2cc(-c3ccc(F)cc3)on2)O[C@@H]1CNC1CCCCC1	2.43 µM (active)
COc1ccc(S(=O)(=O)N2CCC3(CC2)OCCN3S(=O)(=O)c2c(C)cc(C)cc2C)cc1	2.66 µM (active)

Structure (SMILES)	Potency
CN(C)c1nc2c(c(=O)[nH]1)CCN(Cc1ccc(F)cc1Cl)CC2	10.6 µM (active)
O=S(=O)(c1ccc(F)cc1)N1CCN(C(=S)NCCc2ccccc2)CC1	5.96 µM (active)
Cc1occc1C(=O)N1CCN(C(c2ccccc2)c2ccccc2)CC1	10.6 µM (active)
CN(C)C[C@@H]1CN(S(C)(=O)=O)C[C@H]1NC(=O)c1ccccc1	inactive
CCN(CC)CCCNC(=O)c1nn(-c2ccc(OC)c(Cl)c2)c(=O)c2c1c1ccccc1n2C	10.6 µM (active)
CCOc1ccccc1C1NC(=O)N(CC(=O)Nc2ccc(OC)cc2)C2=C1C(=O)OC2 (centres undefined)	inactive
COc1ccc2cc1Nc1ccc(cc1)C[C@H](NCc1ccc(C)o1)C(=O)N(C)[C@@H](C(=O)NCc1ccccc1)C2	5.31 µM (active)
O=C1CCN(C2CCCC2)CCCC(c2nc(-c3cccnc3)no2)CCN1 (centres undefined)	inactive
CC1Cc2nc(SCC(=O)Nc3ccc4c(c3)OCO4)n(-c3ccc(F)cc3)c(=O)c2S1 (centres undefined)	2.99 µM (active)
Cc1noc(C)c1S(=O)(=O)N1CCc2nc3cc(-c4ccccc4)[nH]n3c(=O)c2C1	inactive
CC(C)[N+](C)(C)CC(O)COc1cccc2ccccc12 (centres undefined)	inactive
COc1ccc2c(c1OC)C(=O)OC2CC(=O)c1ccc(O)cc1 (centres undefined)	inactive
O=C1CCC2(CCN1)CCN(S(=O)(=O)c1cccnc1)CC2	inactive
O=C(NC1C[C@H]2CC[C@@H](C1)N2C(=O)c1ccco1)c1ccncc1 (some centres undefined)	inactive
Oc1ccc(-c2nc(C3CC3)nc3c2CCN(CC2CCCCC2)CC3)cc1	4.73 µM (active)
COc1ccc(NC(=O)CCn2ccn3nc4c(c3c2=O)CCCC4)cc1OC	inactive
Cc1ccc(N(Cc2cccs2)C(=O)C(C)Oc2ccc(Cl)c(C)c2)cc1 (centres undefined)	7.5 µM (active)
O=[S+]1([O-])NCC2(CCCN(Cc3ccc(OC(F)(F)F)cc3)C2)Nc2ccccc21 (centres undefined)	inactive
O=C1c2ccccc2C(=O)c2[nH]c(=O)[nH]c21	5.96 µM (active)
Cc1cccc(C(=O)NC2CCN(c3cnn(C)c(=O)c3)CC2)c1	inactive
CN(C)c1ccc(CC(=O)N2CC[C@@](C)(O)[C@@H](O)C2)cc1	inactive

Structure (SMILES)	Potency
O=C1NCCCCCCN(C(=O)C2CCCC2)[C@H]2CCCC[C@@H]12	inactive
COc1ccc(CN2C(=O)COC[C@@H]2[C@H](O)c2ccc(NC(=O)c3ccc(C(C)(C)C)cc3)cc2)cc1	2.11 µM (active)
COc1ccccc1CN1CCOCC2(C1)CN([S+](=O)([O-])c1ccccc1)C2	12.2 µM (active)
CC(C)(C)CC(=O)N1CCC(N2C(=O)CCC2C(=O)NCc2ccccc2)CC1 (centres undefined)	inactive
Cc1noc(-c2cccs2)c1C(=O)NC(C)c1cccc2ccccc12 (centres undefined)	0.668 µM (active)
CC(C)c1ccc(-c2noc(SCC(=O)N(C)c3ccc(F)cc3)n2)cc1	0.944 µM (active)
Clc1ccc(-c2nc(N3CCOCC3)nc3ccccc23)cc1	inactive
Cc1cc(-c2ccc(S(=O)(=O)Nc3cc(Cl)ccc3C)s2)on1	inactive
Oc1ccc(Cl)cc1CNCc1cccc2ccccc12	0.842 µM (active)
Cc1cn2nc(C(=O)N3CCC(C(=O)NCc4cccnc4)CC3)cc2c(=O)[nH]1	inactive
COc1cc(C#Cc2c(-c3cncn3C)n(C)c3ccc(-c4ccc(OC)c(OC)c4)cc23)cc(OC)c1	4.73 µM (active)
COc1ccc(/C=C/C(=O)NCCc2ccc(OC)c(OC)c2)cc1	inactive
O=C(Nc1ccc(N2CCCCC2)c(Cl)c1)c1ncn[nH]1	4.73 µM (active)
COc1ccccc1N1CCN(C[C@@H]2C=C(C)[C@H](Cc3nnc(-c4cncn4C)o3)C[C@H]2C(C)C)CC1	10.6 µM (active)
COc1ccc(CN2CCCn3nc(C)c(-c4ccccc4Oc4ccccc4)c32)cc1O	9.44 µM (active)
CC(=O)NC1CC(c2cc(NCCCOC3CCN(C)CC3)ncn2)C1 (centres undefined)	inactive
CCOC(=O)N1CCN(c2nc3ccccn3c(=O)c2C=O)CC1	inactive
COc1ccc(-c2cc3c(=O)n(CCNC(=O)c4ccc(OC)c(OC)c4)ccn3n2)cc1	inactive
CCN(C(=O)CSc1nc(-c2ccc(C(C)C)cc2)no1)c1ccccc1	0.944 µM (active)
COc1ccc(OC)c(C2Nc3c(C)cc(C)cc3-c3cc(C)nn32)c1 (centres undefined)	inactive
CN(Cc1ccccc1)Cc1ccccc1OCC(O)CN1CCCCC1 (centres undefined)	1.5 µM (active)

Structure (SMILES)	Potency
COc1ccc(CNC[C@H]2O[C@H](Cc3cc(-c4ccccc4)on3)CC[C@@H]2O)cc1	3.85 µM (active)
COc1ccc2[nH]c(C[C@@H]3C[C@@H](C(C)C)[C@H](CNCc4ccccc4O)C=C3C)nc2n1	0.243 µM (active)
COC(=O)[C@H]1[C@H]2C[C@@H]3c4[nH]c5cc(OC)ccc5c4CCN3C[C@H]2C[C@@H](OC(=O)/C=C/c2cc(OC)c(OC)c(OC)c2)[C@@H]1OC	5.31 µM (active)
CCCCCn1c(=O)[nH]c2cc(C(=O)NCc3ccc(OC)cc3)ccc2c1=O	inactive
CCOC(=O)c1nnn(-c2nonc2-n2cccc2)c1CN1CCC(C(=O)OCC)CC1	4.73 µM (active)
O=C(NCC1CC1)c1cccc(OC2CN(CC3CC=CCC3)C2)c1 (centres undefined)	inactive
Cc1ccccc1OCCSc1nc2ccc(NC(=O)c3cccs3)cc2s1	5.31 µM (active)
COc1ccc(C2c3[nH]c4ccccc4c3C[C@H]3C(=O)N(C4CCN(Cc5ccccc5)CC4)CC(=O)N23)c(OC)c1 (some centres undefined)	2.37 µM (active)
O=C(CCSc1nc(-c2ccco2)cc(C(F)(F)F)n1)Nc1cccc(O)c1	inactive
CN(C(=O)c1ccc2c(c1)N(Cc1ccc(F)cc1)C(=O)c1ccccc1S2(=O)=O)C1CCCCC1	inactive
CC1(C)[C@H]2CC[C@@H](CNC(=O)c3cccc4[nH]ccc34)[C@@H]1C2	inactive
CC1=C[C@@H](CN2CCC[C@H]2CO)[C@H](C(C)C)C[C@H]1Cc1nnc(-c2ccc(N(C)C)cc2)o1	13.3 µM (active)
COc1ccc(NC(=O)c2ccc3c(c2)NC(C)(COCC2CC2)CO3)cn1 (centres undefined)	inactive
CC1CCCN(Cc2c(O)ccc3c(=O)c(-c4ccc(Cl)cc4)coc23)C1 (centres undefined)	1.88 µM (active)
COC(=O)c1ccc2c(=O)n(CCCCCC(=O)NCCc3ccccc3)c(=O)[nH]c2c1	inactive
COc1cncc(Nc2ncc(-c3c(C)noc3C)c3c2OCC3)c1	inactive
CC(C)(C)c1ccc(OCCn2ccccc2=O)cc1	inactive
O=C(O)Cn1c(-c2ccccn2)nc2ccccc21	inactive
O=C(Nc1ccc2c(N3CCCCC3)ncnc2c1)c1ccc(F)c(F)c1	4.73 µM (active)
COc1ccc2c(c1)CCc1c-2n[nH]c1C(=O)N1CCc2c(nc3cc(-c4ccccc4)[nH]n3c2=O)C1	inactive
O=C(N[C@H]1C[C@H]2C(=O)NC[C@@H](CCC(=O)N3CCN(c4ccccc4)CC3)N2C1)C1CC1	inactive
